Source: the antibiotic and cytotoxicity screens of Wong et al. (2023)
Hit rate of the full screen: of about 39,000 compounds, about 3,300 (8.5%) were called active. The list comes from a sample in which actives are over-represented; it also holds similar structures and randomly drawn compounds.

tested on: HepG2; assay: cytotoxicity call (relative viability < 0.9); details: 10 µM

SMILES	cytotoxicity call
C[C@@H]1CN([C@H](C)CO)C(=O)c2cc(NC(=O)C3CCCCC3)ccc2O[C@@H](C)CCCCO[C@@H]1CN(C)S(=O)(=O)c1ccc(F)cc1	inactive
COc1ccc(S(=O)(=O)Nc2ccc3c(c2)C(=O)N([C@@H](C)CO)C[C@H](C)[C@@H](CN(C)Cc2ccccc2)OCCCC[C@H](C)O3)cc1	inactive
C[C@H]1O[C@@H](OC(=O)[C@]23CCC(C)(C)C[C@H]2C2=CC[C@H]4[C@@]5(C)CC[C@H](O[C@@H]6O[C@H](C(=O)O)[C@@H](O)[C@H](O[C@@H]7OC[C@@H](O)[C@H](O)[C@H]7O)[C@H]6O[C@@H]6O[C@H](CO)[C@H](O)[C@H](O)[C@H]6O)[C@@](C)(C=O)[C@@H]5CC[C@@]4(C)[C@]2(C)C[C@H]3O)[C@H](O[C@H]2O[C@@H](CO)[C@@H](O)[C@@H](O)[C@@H]2O)[C@@H](O)[C@H]1O[C@@H]1O[C@H](C)[C@@H](O[C@H]2OC[C@@H](O)[C@@H](O)[C@@H]2O)[C@H](O)[C@@H]1O	inactive
C[C@@H]1CN([C@H](C)CO)C(=O)Cc2cc(NC(=O)c3ccncc3)ccc2O[C@@H]1CN(C)Cc1ccc2c(c1)OCO2	inactive
O=C(C[C@H]1C[C@@H]2c3cc(NC(=O)NC4CCCC4)ccc3O[C@@H]2[C@@H](CO)O1)NCc1ccc2c(c1)OCO2	inactive
CCC(=O)N[C@@H]1C=C[C@@H](CC(=O)OC)O[C@@H]1CO	inactive
C[C@@H]1CN([C@H](C)CO)C(=O)c2cccc(NC(=O)Nc3ccc(C(F)(F)F)cc3)c2O[C@@H]1CN(C)Cc1ccc(-c2ccccc2)cc1	active
C[C@@H]1CCCCO[C@@H](CN(C)Cc2ccc(Cl)c(Cl)c2)[C@H](C)CN([C@H](C)CO)C(=O)c2cc(NC(=O)Nc3ccc(F)cc3)ccc2O1	inactive
CCC(=C/[C@H](C)C/C=C/C(C)=C/[C@@H](C)C(=O)[C@@H](C)[C@H](O)[C@@H](C)C/C(C)=C/C(=O)O)/C=C/[C@@H]1OC(=O)C=C[C@@H]1C	active
C[C@@H]1CN([C@@H](C)CO)C(=O)CCCn2nncc2CO[C@@H]1CN(C)C(=O)Nc1ccc(C(F)(F)F)cc1	inactive
Cc1ccc(S(=O)(=O)N(C)C[C@H]2Oc3ncc(-c4ccncc4)cc3C(=O)N([C@@H](C)CO)C[C@@H]2C)cc1	inactive
C[C@@H]1CN([C@H](C)CO)C(=O)c2cccc(NS(=O)(=O)c3cccs3)c2O[C@@H]1CN(C)Cc1ccc(Cl)c(Cl)c1	inactive
CO[C@H]1CN(C)C(=O)c2cc(NC(=O)C3CC3)ccc2OC[C@H](C)N(C(=O)CN2CCOCC2)C[C@H]1C	inactive
Cc1noc(C)c1S(=O)(=O)Nc1ccc2c(c1)C(=O)N([C@H](C)CO)C[C@H](C)[C@@H](CN(C)C(=O)Nc1ccccc1)OCCCC[C@H](C)O2	inactive
COCCOC(=O)N1C(=O)[C@@]2(c3cc(C#CCC(C(=O)OC)C(=O)OC)ccc31)[C@H](c1ccc(OCCO)cc1)N1[C@H](c3ccccc3)[C@H](c3ccccc3)OC(=O)[C@H]1[C@@H]2C(=O)N1CCCCCCC1	inactive
COc1ccc(CN(C)C[C@H]2Oc3ccc(NC(=O)Nc4cccc5ccccc45)cc3C(=O)N([C@H](C)CO)C[C@@H]2C)cc1	inactive
O=C(C1=C[C@@H](c2ccc(Br)cc2)C[C@@H](OCc2ccc(CO)cc2)O1)N1CCN(Cc2ccccc2)CC1	inactive
C[C@@H]1CCCCO[C@@H](CN(C)S(=O)(=O)c2ccc(Cl)cc2)[C@H](C)CN([C@H](C)CO)C(=O)c2cc(NC(=O)Nc3ccc(F)cc3)ccc2O1	active
Cc1ccc(-c2ncns2)cc1	inactive
C[C@@H]1CN([C@H](C)CO)C(=O)c2cc(NC(=O)Nc3ccccc3)ccc2O[C@@H](C)CCCCO[C@@H]1CN(C)CC1CCCCC1	inactive
COc1ccc(S(=O)(=O)N(C)C[C@@H]2Oc3ncc(C#CC4(O)CCCC4)cc3C(=O)N([C@@H](C)CO)C[C@@H]2C)cc1	inactive
CO[C@H]1/C=C\C=C(/C)C(=O)NC2=CC(=O)C(NCCN(C)C)=C(C[C@@H](C)C[C@H](OC)[C@H](O)[C@@H](C)/C=C(\C)[C@@H]1OC(N)=O)C2=O	active
Cn1c(=O)c2[nH]c(Br)nc2n(C)c1=O [listing 2 of 2 here]	inactive

SMILES	cytotoxicity call
C#CCN1[C@H](/C=C/C2CC2)[C@H](Cc2ccccc2)OC(=O)[C@@H]1Cc1ccc(-n2cc(COc3ccccc3/C=C(C)/C=C/C(=O)NO)nn2)cc1	active
CN(C(=O)c1ccc(Cl)c(N2C(=O)CCS2(=O)=O)c1)[C@H]1CCS(=O)(=O)C1	inactive
C[C@H]1CN([C@@H](C)CO)C(=O)c2cc(NC(=O)Nc3ccc(C(F)(F)F)cc3)ccc2O[C@@H]1CN(C)C(=O)Nc1ccc2c(c1)OCO2	active
CCCCCCCCCCCCCCCCCCOC[C@H](COP(=O)(O)O[C@H]1[C@@H](O)[C@@H](O)[C@@H](O)C[C@@H]1OC)OC	inactive
COC1=CC(=O)CC(C)C12Oc1c(Cl)c(OC)cc(OC)c1C2=O (configuration not stated)	active
C[C@H]1CN([C@@H](C)CO)C(=O)c2cc(NS(=O)(=O)c3ccccc3)ccc2O[C@@H]1CN(C)Cc1ccncc1	inactive
COc1ccc2c3c(n(c2c1)C)[C@@H](CO)N(C[C@]13CCN(CC1)Cc1ccncc1)C(=O)CN1CCOCC1	inactive
CC[C@H](C(=O)O)N1CCCC1	inactive
O=C(C[C@H]1CC[C@@H]2[C@H](COC[C@@H](O)CN2C(=O)Nc2ccc(Cl)c(Cl)c2)O1)NCc1ccc(Cl)c(Cl)c1	inactive
C[C@@H](O)C#Cc1ccc2c(c1)O[C@@H](CN(C)C(=O)c1ccncc1)[C@@H](C)CN([C@@H](C)CO)S2(=O)=O	inactive
C[C@@H]1CCCCO[C@@H](CN(C)C(=O)Nc2ccc3c(c2)OCO3)[C@H](C)CN([C@@H](C)CO)C(=O)c2cc(NS(=O)(=O)c3ccc(F)cc3)ccc2O1	inactive
COc1ccc(NC(=O)Nc2ccc3c(c2)C(=O)N([C@H](C)CO)C[C@H](C)[C@H](CN(C)S(=O)(=O)c2ccc(Cl)cc2)OCCCC[C@H](C)O3)cc1	inactive
CCN1C(=O)S/C(=C\C(=O)O)C1=O	inactive
C[C@@H]1CN([C@H](C)CO)C(=O)c2cccc(NC(=O)Nc3ccccc3)c2O[C@H]1CN(C)C(=O)Nc1ccc(C(F)(F)F)cc1	inactive
Cc1ccc(S(=O)(=O)Nc2ccc3c(c2)C(=O)N([C@H](C)CO)C[C@@H](C)[C@@H](CN(C)Cc2ccc(Cl)c(Cl)c2)O3)cc1	active
C[C@@H]1CN([C@@H](C)CO)C(=O)c2cc(NC(=O)Nc3ccc(C(F)(F)F)cc3)ccc2O[C@@H](C)CCCCO[C@@H]1CN(C)Cc1ccncc1	active
Cc1ccc(S(=O)(=O)Nc2ccc3c(c2)C(=O)N([C@@H](C)CO)C[C@H](C)[C@H](CN(C)C(=O)CCC(F)(F)F)OCCCC[C@H](C)O3)cc1	inactive
C[C@H]1CN([C@@H](C)CO)C(=O)Cc2cc(NC(=O)Nc3ccc4c(c3)OCO4)ccc2O[C@@H]1CN(C)Cc1ccc(C(=O)Nc2ccccc2N)cc1	inactive
N#Cc1cccc(NCCN2CCNC2=O)n1	inactive
C[C@H]1CN([C@@H](C)CO)C(=O)c2cc(C#CCN(C)C)cnc2O[C@H]1CN(C)S(=O)(=O)c1ccccc1	inactive
CCOC(=O)CC(=O)N1CCSC1COc1ccccc1OC (configuration not stated)	active
COc1cc2c(cc1O)[C@H](c1ccc(CN3CCCC3)cc1)N(Cc1cc3c(cc1Br)OCO3)CC2	inactive
COc1ccc(NC(=O)Nc2ccc3c(c2)C(=O)N([C@H](C)CO)C[C@@H](C)[C@H](CN(C)Cc2ccccc2)OCCCC[C@H](C)O3)cc1	active

SMILES	cytotoxicity call
COc1ccc(-c2cc(=O)c3c(O)cc(OC)c(OC)c3o2)c(OC)c1	inactive
COc1ccc(CN(C)C[C@H]2OCCCC[C@H](C)Oc3ccc(NS(=O)(=O)c4ccc(OC)cc4)cc3C(=O)N([C@H](C)CO)C[C@@H]2C)cc1	inactive
O=C(O)CN1CCOC1=O	inactive
O=C(CCc1cn(-c2ccc(C[C@H]3C(=O)O[C@@H](Cc4ccccc4)[C@H]4[C@@H]5C=CCCC=C5CN43)cc2)nn1)NO	inactive
COCCOC(=O)N1C(=O)[C@@]2(c3cc(C#Cc4ccc(OC)cc4)ccc31)[C@H](C(=O)N1CCCCCCC1)[C@H]1C(=O)O[C@H](c3ccccc3)[C@H](c3ccccc3)N1[C@@H]2c1ccc(OCCO)cc1	inactive
C[C@H]1CCCCO[C@H](CN(C)C(=O)NC2CCCCC2)[C@@H](C)CN([C@@H](C)CO)C(=O)c2cc(NC(=O)Nc3ccc(C(F)(F)F)cc3)ccc2O1	active
Cc1noc(C)c1NC(=O)N(C)C[C@@H]1Oc2ccc(NC(=O)CCN3CCOCC3)cc2CC(=O)N([C@H](C)CO)C[C@@H]1C	inactive
CC(C)NC(=O)N(C)C[C@@H]1Oc2c(NS(=O)(=O)c3ccc(Cl)cc3)cccc2C(=O)N([C@H](C)CO)C[C@@H]1C	inactive
C[C@H]1CN([C@@H](C)CO)C(=O)c2cc(C#CCN(C)C)cnc2O[C@@H]1CN(C)C(=O)Nc1cc(F)ccc1F	inactive
C[C@@H]1CN([C@H](C)CO)C(=O)c2cc(NC(=O)Cn3cnnn3)ccc2O[C@@H]1CN(C)Cc1ccc(C(=O)O)cc1	inactive
C#CC1(OC(C)=O)CCC2C3CCC4=CC(=NO)CCC4C3CCC21CC (configuration not stated)	active
Cn1c(=O)c2[nH]c(Br)nc2n(C)c1=O [listing 1 of 2 here]	inactive
CCOC(=O)C(CCc1ccccc1)NC1CCc2ccccc2N(CC(=O)O)C1=O.Cl (configuration not stated)	inactive
C[C@H]1CN([C@@H](C)CO)C(=O)c2cccc(NS(=O)(=O)c3ccc(F)cc3)c2O[C@@H]1CN(C)C(=O)Nc1ccc(C(F)(F)F)cc1	inactive
C[C@@H]1CN([C@H](C)CO)C(=O)c2cc(NC(=O)Cc3ccccc3)ccc2O[C@@H](C)CCCCO[C@H]1CN(C)S(=O)(=O)c1ccc(Cl)cc1	inactive
C[C@H]1CN([C@@H](C)CO)C(=O)Cc2cc(NC(=O)Nc3ccc(C(F)(F)F)cc3)ccc2O[C@@H]1CN(C)Cc1ccc(Cl)c(Cl)c1	inactive
COCC#Cc1ccc([C@@H]2[C@@H](CO)N3C(=O)CN(C(=O)CN4CCOCC4)C[C@H]23)cc1	inactive
Cc1noc(C)c1NC(=O)Nc1ccc2c(c1)C(=O)N([C@H](C)CO)C[C@H](C)[C@@H](CN(C)Cc1ccccc1)OCCCC[C@H](C)O2	inactive
O=C(CSc1nnc[nH]1)C1CC1	inactive
C[C@@H]1CCCCO[C@@H](CN(C)S(=O)(=O)c2ccccc2)[C@@H](C)CN([C@@H](C)CO)C(=O)c2cc(NS(=O)(=O)c3cn(C)cn3)ccc2O1	inactive
COc1ccc2c3c(n(c2c1)C)[C@H](CO)N(C[C@]13CCN(CC1)C(=O)c1cccnc1)C(=O)c1cccnc1	inactive
